Laboratory results reported in PubChem BioAssay AID1159580 (chemical genetic matrix, 2015).
In all, about 5,500 compounds went through this assay and about 2,000 (36%) were called active. Roughly 18% stayed inconclusive and do not appear here. Cut-off read from the data, not from the text of the source: active = normalized growth mostly below about 0.91 (no sharp cut-off); inconclusive = no clear call, values can overlap the other calls; inactive = mostly above about 0.92. The list shows a part of the results.

Assay: chemical genetic growth profiling, strain panel (AID 1159580);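 note: tested at 20 µM; growth read once vehicle control cultures reached saturation at 30 °C; 1 = growth at the plate median or of vehicle wells; lower values mean less growth of the strain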
Details: S. cerevisiae deletion strains, growth OD

Measured: normalized growth

C=CCCCCCCCCCCCC(O)CC(O)COC(C)=O (configuration not stated) (tested in a mixture with another compound)
inactive: locus YAL013W, strain DEP1, stronger effect = lower value 0.943 | locus YAL021C, strain ccr4, stronger effect = lower value 1.01 | locus YAL026C, strain drs2, stronger effect = lower value 0.937 | locus YAL030W, strain snc1, stronger effect = lower value 0.963 | locus YBL061C, strain skt5, stronger effect = lower value 0.95 | locus YBR171W, strain sec66, stronger effect = lower value 0.946 | locus YBR229C, strain ROT2, stronger effect = lower value 1 | locus YBR231C, strain swc5, stronger effect = lower value 0.971 | locus YBR279W, strain paf1, stronger effect = lower value 0.949 | locus YCL029C, strain bik1, stronger effect = lower value 0.951 | locus YCL061C, strain MRC1, stronger effect = lower value 0.936 | locus YCL069W, strain vba3, stronger effect = lower value 0.963 | locus YCR088W, strain abp1, stronger effect = lower value 0.978 | locus YDL005C, strain med2, stronger effect = lower value 0.955 | locus YDL035C, strain GPR1, stronger effect = lower value 0.907 | locus YDL040C, strain nat1, stronger effect = lower value 0.967 | locus YDL101C, strain DUN1, stronger effect = lower value 0.983 | locus YDL134C, strain PPH21, stronger effect = lower value 0.892 | locus YDL185W, strain tfp1, stronger effect = lower value 1.01 | locus YDR001C, strain nth1, stronger effect = lower value 0.967 | locus YDR069C, strain doa4, stronger effect = lower value 1.02 | locus YDR137W, strain rgp1, stronger effect = lower value 0.882 | locus YDR150W, strain NUM1, stronger effect = lower value 1.02 | locus YDR159W, strain sac3, stronger effect = lower value 0.947 | locus YDR162C, strain NBP2, stronger effect = lower value 0.999 | locus YDR195W, strain ref2 0.875 | locus YDR297W, strain sur2, stronger effect = lower value 0.962 | locus YDR334W, strain swr1, stronger effect = lower value 0.993 | locus YDR335W, strain msn5, stronger effect = lower value 0.969 | locus YDR388W, stronger effect = lower value 0.991 | locus YEL003W, strain gim4, stronger effect = lower value 0.95 | locus YEL037C, strain rad23, stronger effect = lower value 0.966 | locus YEL061C, strain CIN8 (second series), stronger effect = lower value 0.971 | locus YER015W, strain faa2, stronger effect = lower value 0.982 | locus YER016W, strain bim1, stronger effect = lower value 0.981 | locus YER110C, stronger effect = lower value 0.995 | locus YER111C, strain swi4, stronger effect = lower value 0.947 | locus YER155C, strain BEM2 (second series), stronger effect = lower value 0.877 | locus YER167W, strain BCK2, stronger effect = lower value 0.979 | locus YFR010W, strain ubp6, stronger effect = lower value 0.974 | locus YGL078C, strain dbp3, stronger effect = lower value 0.933 | locus YGL167C, strain pmr1, stronger effect = lower value 0.966 | locus YGL173C, strain kem1, stronger effect = lower value 0.941 | locus YGL227W, strain vid30, stronger effect = lower value 0.969 | locus YGL240W, strain doc1, stronger effect = lower value 0.952 | locus YGL248W, strain PDE1, stronger effect = lower value 0.89 | locus YGR135W, strain pre9, stronger effect = lower value 0.971 | locus YGR229C, strain SMI1, stronger effect = lower value 0.838 | locus YGR252W, strain gcn5, stronger effect = lower value 0.782 | locus YHR027C, strain rpn1, stronger effect = lower value 0.964 | locus YHR030C, strain SLT2, stronger effect = lower value 1.01 | locus YHR079C, strain IRE1 (second series), stronger effect = lower value 0.993 | locus YHR094C, strain hxt1, stronger effect = lower value 0.992 | locus YHR200W, strain rpn10, stronger effect = lower value 0.938 | locus YIL066C, strain RNR3, stronger effect = lower value 0.921 | locus YIL073C, strain SPO22, stronger effect = lower value 1.05 | locus YIR030C, strain dcg1, stronger effect = lower value 0.972 | locus YJL092W, strain hpr5, stronger effect = lower value 0.973 | locus YJL095W, strain BCK1, stronger effect = lower value 0.827 | locus YJL115W, strain asf1, stronger effect = lower value 0.953 | locus YJL134W, strain LCB3, stronger effect = lower value 1.02 | locus YJL154C, strain vps35, stronger effect = lower value 0.965
active: locus YBR009C, strain hhf1, stronger effect = lower value 0.798 | locus YBR021W, strain FUR4, stronger effect = lower value 0.78 | locus YBR023C, strain chs3, stronger effect = lower value 0.891 | locus YCL011C, strain gbp2, stronger effect = lower value 0.866 | locus YCL016C, strain dcc1, stronger effect = lower value 0.907 | locus YDL074C, strain BRE1, stronger effect = lower value 0.723 | locus YDL192W, strain arf1, stronger effect = lower value 0.875 | locus YDR101C, strain arx1, stronger effect = lower value 0.886 | locus YDR318W, strain mcm21, stronger effect = lower value 0.911 | locus YDR392W, strain spt3, stronger effect = lower value 0.329 | locus YDR502C, strain sam2, stronger effect = lower value 0.912 | locus YER155C, strain BEM2, stronger effect = lower value 0.646 | locus YGL086W, strain mad1, stronger effect = lower value 0.835 | locus YGL253W, strain hxk2, stronger effect = lower value 0.847 | locus YHR013C, strain ard1, stronger effect = lower value 1.16 [resistant] | locus YHR129C, strain ARP1, stronger effect = lower value 0.914 | locus YHR142W, strain chs7, stronger effect = lower value 0.714 | locus YIL125W, strain kgd1, stronger effect = lower value 0.908 | locus YJL095W, strain BCK1 (second series), stronger effect = lower value 0.905 | locus YJL129C, strain trk1, stronger effect = lower value 0.802
